# Records with an inconclusive call do not appear. The source made the active and inactive calls. How the source made its calls, unless noted: active means hit-call score of the fitted dose curve at least 0.9, where 1 is the maximum; inconclusive means response in the unintended direction; inactive means score below 0.9.
# Key:
# [1] = biological target: Bile acid receptor (Homo sapiens) (UniProt Q96RI1); test: ATG_FXR_TRANS: Attagene TRANS-FACTORIAL HepG2 Assay for Farnesoid X Receptor (FXR) (AID 2282979); conditions: HepG2 Attagene TRANS FXR-GAL4 reporter transcription;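 further: hits raise reporter mRNA above DMSO so AC50 marks FXR activation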
# Sequence of Bile acid receptor (Homo sapiens) (Q96RI1 whole entry, looked up, the tested form may be a part): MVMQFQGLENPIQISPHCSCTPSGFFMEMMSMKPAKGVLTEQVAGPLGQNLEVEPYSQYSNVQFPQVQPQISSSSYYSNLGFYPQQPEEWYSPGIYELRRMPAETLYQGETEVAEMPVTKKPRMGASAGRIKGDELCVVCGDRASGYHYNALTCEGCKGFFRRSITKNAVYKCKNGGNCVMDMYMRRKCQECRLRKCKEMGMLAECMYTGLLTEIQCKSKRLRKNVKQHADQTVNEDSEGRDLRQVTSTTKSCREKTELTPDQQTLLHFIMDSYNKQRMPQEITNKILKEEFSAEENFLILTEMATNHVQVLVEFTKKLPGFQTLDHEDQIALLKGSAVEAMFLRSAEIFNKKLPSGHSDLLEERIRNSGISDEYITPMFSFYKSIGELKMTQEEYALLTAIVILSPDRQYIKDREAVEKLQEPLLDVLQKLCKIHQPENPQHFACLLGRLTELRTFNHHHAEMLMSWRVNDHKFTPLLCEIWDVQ
# How it was run: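 Transient transfection of HepG2 with multiplexed GAL4-UAS reporter units; exogenous FXR-GAL4 chimera. Dose 24 h → TriZol RNA → oligo(dT) RT → PCR, 6-FAM primer extension, HpaI cut → CE. Gain vs DMSO.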
# [2] = biological target: Nuclear receptor subfamily 4 group A member 2 (Homo sapiens) (UniProt P43354); test: ATG_NURR1_TRANS: Attagene TRANS-FACTORIAL HepG2 Assay for human Nuclear Receptor Related Protein 1 (NURR1) (AID 2282985); conditions: HepG2 Attagene TRANS reporter, mRNA readout
# Sequence of Nuclear receptor subfamily 4 group A member 2 (Homo sapiens) (P43354 whole entry, looked up, the tested form may be a part): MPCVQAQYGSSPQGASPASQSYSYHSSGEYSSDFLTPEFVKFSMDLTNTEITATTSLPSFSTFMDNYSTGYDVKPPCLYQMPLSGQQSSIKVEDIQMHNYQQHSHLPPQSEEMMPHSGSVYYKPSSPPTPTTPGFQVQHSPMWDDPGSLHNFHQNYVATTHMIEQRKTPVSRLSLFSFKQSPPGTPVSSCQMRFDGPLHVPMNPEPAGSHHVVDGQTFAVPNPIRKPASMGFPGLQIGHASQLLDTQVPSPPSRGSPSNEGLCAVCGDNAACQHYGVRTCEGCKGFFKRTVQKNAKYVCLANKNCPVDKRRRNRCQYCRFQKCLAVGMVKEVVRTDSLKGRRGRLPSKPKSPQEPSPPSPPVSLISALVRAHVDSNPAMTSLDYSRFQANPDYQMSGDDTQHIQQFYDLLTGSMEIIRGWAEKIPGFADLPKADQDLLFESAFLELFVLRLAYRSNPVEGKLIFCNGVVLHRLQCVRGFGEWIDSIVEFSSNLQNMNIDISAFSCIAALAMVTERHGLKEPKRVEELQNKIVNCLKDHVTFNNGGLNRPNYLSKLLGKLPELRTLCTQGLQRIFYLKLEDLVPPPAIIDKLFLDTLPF
# How it was run: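 Reporter transcript induction, measured by RT-PCR with fluorescent labelling, HpaI digestion and capillary electrophoresis, after 24 hr dosing of human HepG2 cells transiently expressing an exogenous NR-Gal4 fusion with GAL4-UAS-driven reporters; DMSO as baseline.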
# [3] = biological target: Nuclear respiratory factor 1 (Homo sapiens) (UniProt Q16656); test: ATG_NRF1_CIS: Attagene CIS-FACTORIAL HepG2 Assay for human Nuclear Respiratory Factor 1 (NRF1) Orphan Gene (AID 2282987; active means hit-call score of the fitted dose curve at least 0.9, where 1 is the maximum; inactive means score below 0.9); conditions: HepG2 NRF1 cis-element reporter, Attagene multiplex; actives raise or lower the signal
# Sequence of Nuclear respiratory factor 1 (Homo sapiens) (Q16656 whole entry, looked up): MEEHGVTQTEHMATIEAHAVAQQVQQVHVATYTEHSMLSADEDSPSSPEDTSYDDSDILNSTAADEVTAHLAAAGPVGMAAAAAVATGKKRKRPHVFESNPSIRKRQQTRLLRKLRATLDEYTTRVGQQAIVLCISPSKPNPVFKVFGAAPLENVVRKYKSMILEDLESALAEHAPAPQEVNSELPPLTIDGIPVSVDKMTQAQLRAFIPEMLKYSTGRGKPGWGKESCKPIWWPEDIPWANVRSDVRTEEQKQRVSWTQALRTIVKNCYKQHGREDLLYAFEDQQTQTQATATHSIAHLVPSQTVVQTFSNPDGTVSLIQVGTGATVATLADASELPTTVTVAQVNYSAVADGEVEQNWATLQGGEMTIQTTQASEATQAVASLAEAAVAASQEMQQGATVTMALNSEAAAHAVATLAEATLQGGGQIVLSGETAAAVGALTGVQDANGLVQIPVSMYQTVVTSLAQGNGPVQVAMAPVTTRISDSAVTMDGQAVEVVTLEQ
# How it was run: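 Endogenous NRF1-driven reporter transcription in transfected HepG2 cells after 24 h treatment. Readout: RT-PCR products, 6-FAM labelled and resolved by capillary electrophoresis; changes fitted both directions relative to DMSO.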
# [4] = ATG_M_32_TRANS: Attagene TRANS-FACTORIAL HepG2 Assay for M32 Transcription Factor (Internal Marker) (AID 2282984); conditions: HepG2 Attagene TRANS M32 internal marker reporter;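 further: transcript level of a background control reporter unit measured by RT-PCR and capillary electrophoresis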
# How it was run: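 Internal background reporter in transfected HepG2: after 24 h chemical exposure, RNA reverse-transcribed, reporter cDNA amplified, fluorescently labelled and HpaI-cut, then sized by capillary electrophoresis. Gain of signal fitted against DMSO control.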
# [5] = biological target: Transcriptional activator Myb (Homo sapiens) (UniProt P10242); test: ATG_Myb_CIS: Attagene CIS-FACTORIAL HepG2 Assay for human Myeloblastosis (Myb) Proto-Oncogene Transcription Factor (AID 2282986; active means hit-call score of the fitted dose curve at least 0.9, where 1 is the maximum; inactive means score below 0.9); conditions: HepG2 Attagene CIS-FACTORIAL Myb reporter transcription; actives raise or lower the signal
# Sequence of Transcriptional activator Myb (Homo sapiens) (P10242 whole entry, looked up): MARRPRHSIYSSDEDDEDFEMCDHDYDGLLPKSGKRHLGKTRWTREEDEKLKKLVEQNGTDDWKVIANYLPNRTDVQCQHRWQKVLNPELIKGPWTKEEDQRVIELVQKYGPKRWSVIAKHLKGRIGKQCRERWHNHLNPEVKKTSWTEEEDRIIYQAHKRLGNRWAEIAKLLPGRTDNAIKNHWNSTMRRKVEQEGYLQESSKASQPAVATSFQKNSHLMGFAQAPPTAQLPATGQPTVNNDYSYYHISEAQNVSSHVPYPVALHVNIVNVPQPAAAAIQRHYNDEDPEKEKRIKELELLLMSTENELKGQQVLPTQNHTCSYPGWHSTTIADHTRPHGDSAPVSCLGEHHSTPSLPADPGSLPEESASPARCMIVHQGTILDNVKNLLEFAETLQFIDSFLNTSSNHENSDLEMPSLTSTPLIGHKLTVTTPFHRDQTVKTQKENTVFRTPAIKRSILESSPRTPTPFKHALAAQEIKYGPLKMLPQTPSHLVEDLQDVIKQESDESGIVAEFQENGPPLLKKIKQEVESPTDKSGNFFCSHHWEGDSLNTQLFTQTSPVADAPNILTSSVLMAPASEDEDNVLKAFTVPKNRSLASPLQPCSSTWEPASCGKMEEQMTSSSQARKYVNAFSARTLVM
# How it was run: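 Reporter mRNA is quantified by RT-PCR and capillary electrophoresis 24 h after dosing HepG2 cells transfected with cis-regulated reporter units, which track endogenous transcription factor activity. Gain and loss of signal are fitted versus DMSO baseline.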
# [6] = ATG_NFI_CIS: Attagene CIS-FACTORIAL HepG2 Assay for human Nuclear Factor I (NFI) (AID 2282989; active means hit-call score of the fitted dose curve at least 0.9, where 1 is the maximum; inactive means score below 0.9); conditions: HepG2 cis-regulatory reporter, NFI response element transcription; actives raise or lower the signal
# How it was run: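 Transfected HepG2 liver cells, exposed 24 h, supplied total RNA for oligo(dT) reverse transcription and reporter-specific PCR. Labelled, HpaI-cut fragments were sized by capillary electrophoresis; DMSO set the baseline for bidirectional fitting.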
# [7] = biological target: Oxysterols receptor LXR-alpha (Homo sapiens) (UniProt Q13133); test: ATG_LXRa_TRANS: Attagene TRANS-FACTORIAL HepG2 Assay for human Liver X Receptor alpha (LXRa) (AID 2282980); conditions: HepG2 Attagene TRANS reporter, LXRa transactivation
# Sequence of Oxysterols receptor LXR-alpha (Homo sapiens) (Q13133 whole entry, looked up, the tested form may be a part): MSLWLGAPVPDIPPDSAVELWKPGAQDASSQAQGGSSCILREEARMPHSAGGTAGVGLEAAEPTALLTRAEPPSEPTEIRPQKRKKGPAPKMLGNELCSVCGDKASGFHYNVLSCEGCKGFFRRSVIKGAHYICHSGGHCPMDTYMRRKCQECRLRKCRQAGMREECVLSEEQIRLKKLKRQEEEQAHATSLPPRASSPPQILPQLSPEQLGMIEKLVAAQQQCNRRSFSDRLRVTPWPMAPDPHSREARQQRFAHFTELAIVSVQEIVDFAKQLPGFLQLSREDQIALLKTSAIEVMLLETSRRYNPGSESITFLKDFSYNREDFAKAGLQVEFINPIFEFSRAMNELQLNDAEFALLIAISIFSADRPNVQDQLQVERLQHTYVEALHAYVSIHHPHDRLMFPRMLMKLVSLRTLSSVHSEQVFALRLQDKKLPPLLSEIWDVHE
# How it was run: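 Transfect HepG2 with GAL4-UAS multiplex reporter constructs (TRANS format, chimeric receptor-GAL4); treat 24 h; extract RNA, reverse-transcribe, PCR-amplify, FAM-label, HpaI-digest; resolve fragments by capillary electrophoresis. Upward response vs DMSO.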
# [8] = biological target: Oxysterols receptor LXR-beta (Homo sapiens) (UniProt P55055); test: ATG_LXRb_TRANS: Attagene TRANS-FACTORIAL HepG2 Assay for human Liver X Receptor beta (LXRb) (AID 2282981); conditions: HepG2 Attagene TRANS GAL4-LXRb reporter, mRNA
# Sequence of Oxysterols receptor LXR-beta (Homo sapiens) (P55055 whole entry, looked up, the tested form may be a part): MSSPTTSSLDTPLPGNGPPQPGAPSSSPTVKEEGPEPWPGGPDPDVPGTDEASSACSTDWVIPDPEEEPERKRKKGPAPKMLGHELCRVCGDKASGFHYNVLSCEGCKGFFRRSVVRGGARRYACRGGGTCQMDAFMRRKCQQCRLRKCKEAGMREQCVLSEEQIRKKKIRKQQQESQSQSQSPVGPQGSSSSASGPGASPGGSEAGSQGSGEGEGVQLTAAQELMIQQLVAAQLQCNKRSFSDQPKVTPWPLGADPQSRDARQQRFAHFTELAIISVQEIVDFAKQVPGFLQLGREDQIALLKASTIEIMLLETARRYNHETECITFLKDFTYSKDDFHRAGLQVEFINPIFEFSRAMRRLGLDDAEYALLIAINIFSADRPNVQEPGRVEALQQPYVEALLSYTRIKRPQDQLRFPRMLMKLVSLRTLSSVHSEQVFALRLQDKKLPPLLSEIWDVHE
# How it was run: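 After 24 h chemical treatment of transfected HepG2 cells carrying exogenous NR-Gal4 chimeras, reporter mRNA was quantified by fluorescent RT-PCR and capillary electrophoresis; activity taken as increase over DMSO controls.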
# [9] = biological target: Hepatocyte nuclear factor 4-alpha (Homo sapiens) (UniProt P41235); test: ATG_HNF4a_TRANS: Attagene TRANS-FACTORIAL HepG2 Assay for human Hepatocyte Nuclear Factor 4 alpha (HNF4a) (AID 2282982); conditions: HepG2 HNF4a transactivation reporter, mRNA readout
# Sequence of Hepatocyte nuclear factor 4-alpha (Homo sapiens) (P41235 whole entry, looked up, the tested form may be a part): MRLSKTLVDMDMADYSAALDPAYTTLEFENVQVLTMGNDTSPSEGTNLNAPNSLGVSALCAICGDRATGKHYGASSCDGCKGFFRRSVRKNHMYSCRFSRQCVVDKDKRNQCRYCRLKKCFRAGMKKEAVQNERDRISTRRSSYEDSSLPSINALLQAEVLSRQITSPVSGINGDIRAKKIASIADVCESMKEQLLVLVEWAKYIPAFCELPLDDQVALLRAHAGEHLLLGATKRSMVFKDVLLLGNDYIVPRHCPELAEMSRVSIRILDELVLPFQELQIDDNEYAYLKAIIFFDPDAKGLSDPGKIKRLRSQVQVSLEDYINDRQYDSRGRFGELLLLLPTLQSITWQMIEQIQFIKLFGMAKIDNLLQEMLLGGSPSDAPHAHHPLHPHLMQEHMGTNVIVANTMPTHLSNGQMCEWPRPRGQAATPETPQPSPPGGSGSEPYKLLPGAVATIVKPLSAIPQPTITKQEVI
# How it was run: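 Activity of an exogenous HNF4a–Gal4 fusion scored as induced GAL4-UAS reporter transcripts after 24 h chemical exposure of transfected human HepG2 cells. Read-out via RT-PCR with 6-FAM labelling and capillary electrophoresis; rise over DMSO baseline.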
# [10] = ATG_M_06_TRANS: Attagene TRANS-FACTORIAL HepG2 Assay for M06 Transcription Factor (Internal Marker) (AID 2282983); conditions: HepG2 Attagene TRANS M06 internal marker reporter;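 on AC50: potency for rise in reporter mRNA above DMSO baseline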;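 on outcome: reporter transcript level by RT-PCR then capillary electrophoresis fluorescence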
# How it was run: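 Background control endpoint: reporter mRNA from transiently transfected HepG2 after 24 h dosing, detected by RT-PCR with capillary electrophoresis fluorescence. Analysed for gain versus DMSO.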
smiles,measurement,setting,value
C[Si]1(C)O[Si](C)(C)O[Si](C)(C)O1,outcome,[1],inactive
same,outcome,[2],inactive
same,outcome,[3],inactive
Clc1cc(Cl)c(-c2c(Cl)c(Cl)cc(Cl)c2Cl)cc1Cl,outcome,[1],inactive
same,outcome,[4],inactive
same,outcome,[2],inactive
same,outcome,[5],inactive
same,outcome,[3],inactive
same,outcome,[6],inactive
C#CC(C)N(C)C(=O)Nc1ccc(Cl)cc1 (stereo unspecified),outcome,[7],inactive
same,outcome,[8],inactive
same,outcome,[9],inactive
same,outcome,[10],inactive
same,outcome,[2],inactive
same,outcome,[5],inactive
same,outcome,[3],inactive
same,outcome,[6],inactive
CCN(CCC#N)c1ccc(N=Nc2ccc([N+](=O)[O-])cc2)cc1,outcome,[1],inactive
same,outcome,[10],inactive
same,outcome,[4],inactive
same,outcome,[5],inactive
same,outcome,[3],inactive
same,outcome,[6],inactive
CC/C=C\CCOC(=O)CC,outcome,[1],inactive
same,outcome,[2],inactive
same,outcome,[3],inactive
same,outcome,[6],inactive
NCc1ccco1,outcome,[1],inactive
same,outcome,[4],inactive
same,outcome,[5],inactive
same,outcome,[3],inactive
same,outcome,[6],inactive
O=C1OC2(c3ccccc31)c1ccc(O)c(Br)c1Oc1c2ccc(O)c1Br,outcome,[7],inactive
same,outcome,[8],inactive
same,outcome,[10],inactive
same,outcome,[4],inactive
same,outcome,[2],inactive
same,outcome,[5],inactive
same,outcome,[3],inactive
same,outcome,[6],inactive
Nc1c(S(=O)(=O)O)cc(Br)c2c1C(=O)c1ccccc1C2=O,outcome,[7],inactive
same,outcome,[8],inactive
same,outcome,[10],inactive
same,outcome,[4],inactive
same,outcome,[2],inactive
same,outcome,[5],inactive
same,outcome,[3],inactive
same,outcome,[6],inactive
CCN(CC)C(=O)N(CC)CC,outcome,[1],inactive
same,outcome,[10],inactive
same,outcome,[4],inactive
same,outcome,[5],inactive
same,outcome,[3],inactive
same,outcome,[6],inactive
Nc1ccc(N)c2c1C(=O)c1ccccc1C2=O,outcome,[1],inactive
same,outcome,[4],inactive
same,outcome,[2],inactive
same,outcome,[5],inactive
same,outcome,[3],inactive
same,outcome,[6],inactive
Nc1c(Cl)cc(Cl)cc1[N+](=O)[O-],outcome,[7],inactive
same,outcome,[8],inactive
same,outcome,[9],inactive
same,outcome,[10],inactive
same,outcome,[4],inactive
same,outcome,[5],inactive
same,outcome,[3],inactive
same,outcome,[6],inactive
COc1cc(C(C)C)ccc1C,outcome,[1],inactive
same,outcome,[10],inactive
same,outcome,[5],inactive
same,outcome,[3],inactive
same,outcome,[6],inactive
ClC(c1ccccc1)(c1ccccc1)c1ccccc1,outcome,[1],inactive
same,outcome,[10],inactive
same,outcome,[2],inactive
same,outcome,[5],inactive
same,outcome,[3],inactive
CCCCCCCCN1CCCC1=O,outcome,[1],inactive
same,outcome,[10],inactive
same,outcome,[5],inactive
same,outcome,[3],inactive
same,outcome,[6],inactive
N#Cc1cscn1,outcome,[1],inactive
same,outcome,[10],inactive
same,outcome,[2],inactive
same,outcome,[5],inactive
same,outcome,[3],inactive
same,outcome,[6],inactive
O=C1OC[C@H](Cc2cccc(O)c2)[C@H]1Cc1cccc(O)c1,outcome,[7],inactive
same,outcome,[8],inactive
same,outcome,[9],inactive
same,outcome,[10],inactive
same,outcome,[2],inactive
same,outcome,[5],inactive
same,outcome,[3],inactive
same,outcome,[6],inactive
CCCC1O[C@@H]2C[C@H]3[C@@H]4CCC5=CC(=O)C=C[C@]5(C)[C@H]4[C@@H](O)C[C@]3(C)[C@]2(C(=O)CO)O1 (stereo partly specified),outcome,[1],inactive
same,outcome,[10],inactive
same,outcome,[2],inactive
same,outcome,[5],inactive
same,outcome,[3],inactive
C=Cc1ccc(C(C)(C)C)cc1,outcome,[1],inactive
same,outcome,[2],inactive
same,outcome,[5],inactive
same,outcome,[3],inactive
same,outcome,[6],inactive
CCCCCC(C=O)=Cc1ccccc1,outcome,[1],inactive
same,outcome,[10],inactive
same,outcome,[4],inactive
same,outcome,[5],inactive
same,outcome,[3],inactive
same,outcome,[6],inactive
CCCCC(CC)C(=O)OC(C)C (stereo unspecified),outcome,[7],inactive
same,outcome,[8],inactive
same,outcome,[10],inactive
same,outcome,[4],inactive
same,outcome,[2],inactive
same,outcome,[5],inactive
same,outcome,[3],inactive
same,outcome,[6],inactive
CC(=O)C(C)O (stereo unspecified),outcome,[7],inactive
same,outcome,[8],inactive
same,outcome,[9],inactive
same,outcome,[10],inactive
same,outcome,[2],inactive
same,outcome,[5],inactive
same,outcome,[3],inactive
same,outcome,[6],inactive
Clc1ccc(C(c2ccccc2Cl)C(Cl)Cl)cc1 (stereo unspecified),outcome,[1],inactive
same,outcome,[10],inactive
same,outcome,[4],inactive
same,outcome,[5],inactive
same,AC50,[3],44.2 µM (active)
same,AC50,[6],34.7 µM (active)
C=C(C)[C@@H]1CC=C(C)C(=O)C1,outcome,[7],inactive
same,outcome,[8],inactive
same,outcome,[9],inactive
same,outcome,[4],inactive
same,outcome,[2],inactive
same,outcome,[5],inactive
same,outcome,[3],inactive
CCCCCCC(=O)c1ccccc1,outcome,[1],inactive
same,outcome,[3],inactive
same,outcome,[6],inactive
C[C@H]1O[C@@H](O[C@H]2[C@@H](O)C[C@H](O[C@H]3[C@@H](O)C[C@H](O[C@H]4CC[C@@]5(C)[C@H](CC[C@@H]6[C@@H]5C[C@@H](O)[C@]5(C)[C@@H](C7=CC(=O)OC7)CC[C@]65O)C4)O[C@@H]3C)O[C@@H]2C)C[C@H](O)[C@@H]1O,outcome,[7],inactive
same,outcome,[8],inactive
same,outcome,[9],inactive
same,outcome,[4],inactive
same,outcome,[2],inactive
same,AC50,[5],428 nM (active)
same,AC50,[3],0.00312 µM (active)
same,AC50,[6],0.0705 µM (active)
C1CCCCC1,outcome,[7],inactive
same,outcome,[8],inactive
same,outcome,[9],inactive
same,outcome,[4],inactive
same,outcome,[2],inactive
same,outcome,[5],inactive
same,outcome,[3],inactive
same,outcome,[6],inactive
CC(CN=Cc1ccccc1O)N=Cc1ccccc1O (stereo unspecified),outcome,[7],inactive
same,outcome,[8],inactive
same,outcome,[10],inactive
same,outcome,[4],inactive
same,outcome,[2],inactive
same,AC50,[3],55.3 µM (active)
same,outcome,[6],inactive
CCCCCCCCCCCCCCN(CCO)CCO,outcome,[7],inactive
same,outcome,[8],inactive
same,outcome,[9],inactive
same,AC50,[10],162 µM (active)
same,outcome,[2],inactive
same,outcome,[5],inactive
same,outcome,[3],inactive
CC(C)=CCCC(C)CC(=O)O (stereo unspecified),outcome,[7],inactive
same,outcome,[8],inactive
same,outcome,[10],inactive
same,outcome,[2],inactive
same,outcome,[5],inactive
same,outcome,[3],inactive
same,outcome,[6],inactive
[O-]n1ccccc1=S.[O-]n1ccccc1=S.[Zn+2],outcome,[7],inactive
same,outcome,[9],inactive
same,outcome,[10],inactive
same,outcome,[4],inactive
same,outcome,[5],inactive
same,outcome,[3],inactive
same,outcome,[6],inactive
CCc1ccc(O)c(OC)c1,outcome,[7],inactive
same,outcome,[10],inactive
same,outcome,[2],inactive
same,outcome,[5],inactive
same,outcome,[3],inactive
OCCc1ccccc1,outcome,[7],inactive
same,outcome,[8],inactive
same,outcome,[10],inactive
same,outcome,[2],inactive
same,outcome,[5],inactive
same,outcome,[3],inactive
same,outcome,[6],inactive

# Reference: PubChem BioAssay (EPA / NIEHS)
